The full list was thinned out, with hits kept by preference.
LmPK inhibitor – qHTS Assay for Inhibitors of Leishmania Mexicana Pyruvate Kinase (LmPK); purified LmPK, Kinase-Glo ATP luminescence, 1 h; Potency, µM (doses to about 57.5 µM), for inactives: at the highest dose activity change, negative = inhibition, most hits filed as inhibitors; Q27686; hit rate 0.37% among 290,000; also: potency is read from the fitted curve at half-maximal effect; % is scaled to controls: 0 for no effect and ±100 for the full control effect
Target sequence (Q27686 whole entry, looked up): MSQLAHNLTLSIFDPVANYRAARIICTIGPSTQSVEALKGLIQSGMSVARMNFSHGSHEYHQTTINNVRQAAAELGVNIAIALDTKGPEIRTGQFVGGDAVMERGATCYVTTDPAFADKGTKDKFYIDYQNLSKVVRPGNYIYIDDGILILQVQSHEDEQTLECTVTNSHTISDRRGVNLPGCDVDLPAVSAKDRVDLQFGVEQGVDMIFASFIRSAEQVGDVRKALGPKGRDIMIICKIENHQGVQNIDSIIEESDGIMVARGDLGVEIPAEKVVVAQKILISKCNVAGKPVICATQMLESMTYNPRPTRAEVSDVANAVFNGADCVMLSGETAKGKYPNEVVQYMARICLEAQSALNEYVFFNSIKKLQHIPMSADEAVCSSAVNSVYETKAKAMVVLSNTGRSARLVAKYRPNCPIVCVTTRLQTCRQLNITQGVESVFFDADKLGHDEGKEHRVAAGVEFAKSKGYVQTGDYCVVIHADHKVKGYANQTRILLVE
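Screened at intermediate enzyme activity to detect both inhibitors and activators: LmPK at 0.1 nM, with a 0.5 nM enzyme column as activation reference. PEP 0.5 mM, ADP 0.1 mM; ATP detected by luminescence after 1 h.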
Shiga inhibitor – A qHTS for Small Molecule Inhibitors of Shiga Toxin | Vero cells, Shiga toxin protein synthesis inhibition reporter | inhibition, % at 38.7 µM | hit rate 9.2% among 290,000 | AID 2315, 2010; in the data active = inhibition mostly above about 28%, no sharp cut-off; inactive = mostly below about 43%; also: 0% is about no effect
RE007 growth inh – qHTS Assay for Inhibitors of the HIV-1 protein Vpr | S. pombe RE007 Vpr strain, BacTiter-Glo ATP luminescence, 24 h | Potency, µM (doses to about 92.2 µM), for inactives: at the top dose activity change, negative = less growth, most hits filed as inhibitors | hit rate 0.21% among 360,000; active = well fitted falling curve with a large enough effect; inconclusive = small, poorly fitted or top-dose-only effect; inactive = no such curve, though single readings can be large or run the other way; also: potency is read from the fitted curve at half-maximal effect; % is scaled to controls: 0 for no effect and ±100 for the full control effect; nearly all actives have a fitted effect of over 50% in size
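Fission yeast RE007 carrying one integrated HIV-1 vpr copy, seeded at OD 0.01 in PMG+AL medium with 23 nL pinned compound. Grown 24 h at 30 degrees; viability read by BacTiter-Glo luminescence after 5 min.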
Tb PYK inh – qHTS of Trypanosoma Brucei Inhibitors. pyruvate kinase (Trypanosoma brucei), Q57TT1. TbPYK enzyme, Kinase-Glo Plus ATP luminescence, 45 min. Potency, µM (highest dose often 76.8 µM), inactives show top-dose activity, negative = inhibition, hits mostly inhibitors. hit rate 0.12% among 410,000. AID 624173, 2012; also: potency is read from the fitted curve at half-maximal effect; % is scaled to controls: 0 for no effect and ±100 for the full control effect; nearly all actives have a fitted effect of over 50% in size
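TbPYK + substrate in 50 mM TEA pH 7.2, 100 mM KCl, 10 mM MgCl2, 0.05% BSA, 0.01% Tween-20; cpd pinned; ADP 130 uM final; 45 min RT; Kinase-Glo Plus 10 min; luminescence endpoint.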
Giardia FBPA inh – qHTS Assay for Inhibitors of Fructose-1,6-bisphosphate Aldolase from Giardia Lamblia; A8B2U2; purified Giardia FBPA; Potency, µM (titrated, usually from 59.6 µM), for inactives: at the highest dose activity, negative = inhibition, actives largely listed as inhibitors; hit rate 0.71% among 290,000; AID 2451, 2010; also: potency is read from the fitted curve at half-maximal effect; % is scaled to controls: 0 for no effect and ±100 for the full control effect; nearly all actives have a fitted effect of over 55% in size
Target sequence (A8B2U2 whole entry, looked up): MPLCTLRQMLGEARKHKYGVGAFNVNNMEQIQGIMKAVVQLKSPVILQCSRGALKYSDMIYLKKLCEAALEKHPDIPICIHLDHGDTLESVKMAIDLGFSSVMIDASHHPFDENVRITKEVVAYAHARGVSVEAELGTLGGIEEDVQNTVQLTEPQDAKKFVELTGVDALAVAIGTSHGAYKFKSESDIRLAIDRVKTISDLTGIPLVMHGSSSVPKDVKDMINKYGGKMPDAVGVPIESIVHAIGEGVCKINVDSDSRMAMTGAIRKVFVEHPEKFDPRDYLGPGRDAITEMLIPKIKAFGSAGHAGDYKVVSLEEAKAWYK
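Giardia FBPA (40 nM reagent) was preincubated 10 min at RT with compound (up to 57.5 uM final), then substrate plus GAPDH/TPI/NAD/arsenate coupling system with diaphorase/resazurin was added; resorufin fluorescence (525/598 nm) was read after 20 min.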
Cycloheximide cs – Cycloheximide Counterscreen for Small Molecule Inhibitors of Shiga Toxin; max response, %; hit rate 12% among 300,000; cell reporter, cycloheximide protein synthesis inhibition counterscreen; AID 2314, 2010; in the data active = max response mostly above about 13%, no sharp cut-off; inactive = mostly below about 14%; also: read at 38.3 µM for the half of the compounds with a filed dose; 0% is about no effect
* marks the source's active call; other numbers are inactive results; [ ] = remark or other dose. Unless noted, calls follow the shape of the dose curve; as a rule, active = well fitted curve in the direction sought with a large enough effect; inconclusive = small, poorly fitted or top-dose-only effect, or another doubt; inactive = no such curve, though single readings can be large; an effect the other way counts as inactive or inconclusive.

What do the screens show for `O=c1c(-c2cc3ccccc3o2)[n+]([O-])c2ccccc2n1OCc1ccccn1`?
LmPK inhibitor: -6.2%; Shiga inhibitor: 101.4*; RE007 growth inh: -11.2%; Tb PYK inh: -8.7%; Giardia FBPA inh: -5.8%; Cycloheximide cs: 47.7*

How did Cc1cccc(-c2nnc(SCC(=O)N3CCOCC3)o2)c1 do in these assays?
LmPK inhibitor: -2.2%; Shiga inhibitor: 70.5*; RE007 growth inh: -13.6%; Tb PYK inh: -5.6%; Giardia FBPA inh: 6.3%; Cycloheximide cs: 20.7*

How did Nc1nnc(-c2ccccc2F)s1 do in these assays?
LmPK inhibitor: 2.6%; Shiga inhibitor: 86.0*; RE007 growth inh: -3.9%; Tb PYK inh: -4.9%; Giardia FBPA inh: 1.9%; Cycloheximide cs: 20.8*

How did Cc1nn(-c2ccc(F)cc2)c(Cl)c1/C=N/NC(=O)c1ccc(O)cc1 do in these assays?
LmPK inhibitor: 3.8%; Shiga inhibitor: 61.1*; RE007 growth inh: -16.8%; Tb PYK inh: 4.1%; Giardia FBPA inh: 2.5%; Cycloheximide cs: 20.1*

What do the screens show for `COc1ccc(-c2cn(CC[C@@H]3CC[C@H](NC(=O)Cc4ccccn4)[C@@H](CO)O3)nn2)cc1`?
RE007 growth inh: -17.8%

Results for O=C(CCC(=O)N1CCN(c2ccc(F)cc2)CC1)c1ccc(F)cc1 ?
LmPK inhibitor: -0.6%; Shiga inhibitor: 6.9; RE007 growth inh: 0.9%; Tb PYK inh: 0.7%; Giardia FBPA inh: -1.6%; Cycloheximide cs: 4.8

Results for COc1ccc(C(=O)/C(=C/O)N=Nc2ccc(F)cc2)cc1 ?
LmPK inhibitor: -1.5%; Shiga inhibitor: 76.4*; RE007 growth inh: -47.8%; Tb PYK inh: -24.6%; Giardia FBPA inh: 1.5%; Cycloheximide cs: 58.2*

What do the screens show for `O=C(CC1CCCCC1)NC1CCCC1`?
LmPK inhibitor: -13.7%; Shiga inhibitor: 26.3; RE007 growth inh: -1.6%; Tb PYK inh: -2.1%; Giardia FBPA inh: 5.4%; Cycloheximide cs: 19.0*

What do the screens show for `CN[C@@H](CCCN=C(N)N)C(=O)N[C@@H](CCCCN)C(=O)N1CCC[C@H]1C(=O)N[C@@H](Cc1c[nH]c2ccccc12)C(=O)N[C@H](C(=O)N[C@H](CC(C)C)C(=O)O)C(C)(C)C`?
Shiga inhibitor: -5.0; Giardia FBPA inh: -0.4%; Cycloheximide cs: -5.2

What do the screens show for `NS(=O)(=O)c1ccc(N2N=C(c3ccccc3)CC2c2ccccc2Cl)cc1` (configuration not stated)?
RE007 growth inh: 1.9%; Tb PYK inh: -2.8%

What do the screens show for `c1ccc(C[n+]2c(-c3ccccc3)csc2Nc2ccccc2)cc1`?
LmPK inhibitor: 3.2%; Shiga inhibitor: 35.5; RE007 growth inh: 1.0%; Tb PYK inh: -0.2%; Giardia FBPA inh: 6.3%; Cycloheximide cs: 15.1*

Results for COc1ccc(NC(=O)Cn2ccn(-c3ccc(F)c(F)c3)c(=O)c2=O)cc1Cl ?
Tb PYK inh: 0.6%

Results for O=C(CSc1ccccc1)NC1CCCCCC1 ?
LmPK inhibitor: -4.0%; Shiga inhibitor: 117.9*; RE007 growth inh: 5.6%; Tb PYK inh: 0.7%; Giardia FBPA inh: 7.3%; Cycloheximide cs: 49.3*

What do the screens show for `c1ccc(COc2ccc(OCCCCN3CCCC3)cc2)cc1`?
LmPK inhibitor: -1.1%; Shiga inhibitor: 81.9*; RE007 growth inh: 4.4%; Tb PYK inh: -10.9%; Giardia FBPA inh: -19.4%; Cycloheximide cs: 19.4*

How did COC(=O)C[C@@H]1CC[C@H](NC(=O)Nc2ccc(F)cc2)[C@@H](CO)O1 do in these assays?
RE007 growth inh: -8.2%

What do the screens show for `N=C1/C(=C\c2ccc(OC(=O)c3ccc(F)cc3)cc2)C(=O)N=C2SC(N3CCCC3)=NN12`?
LmPK inhibitor: -2.4%; Shiga inhibitor: 11.2; RE007 growth inh: -4.8%; Tb PYK inh: -3.2%; Giardia FBPA inh: -17.3%; Cycloheximide cs: 15.3

What do the screens show for `CC(C)(C)C1CCc2[nH]c3ccccc3c(=O)c2C1` (configuration not stated)?
LmPK inhibitor: -8.0%; Shiga inhibitor: 8.6; RE007 growth inh: inconclusive; Tb PYK inh: -2.4%; Giardia FBPA inh: -14.6%; Cycloheximide cs: 13.2

What do the screens show for `O=C(N/N=C/c1ccc2ncccc2c1)c1cccc([N+](=O)[O-])c1`?
LmPK inhibitor: -0.1%; Shiga inhibitor: 22.5; RE007 growth inh: -10.1%; Tb PYK inh: -11.0%; Giardia FBPA inh: 14.3%; Cycloheximide cs: 7.5

Results for CC1(C)CCC[C@@](C)([C@H]2CC[C@]3(C)[C@@H]2[C@H](O)CC2[C@@]4(C)CC[C@H](O)C(C)(C)[C@@H]4[C@@H](O)C[C@]23C)O1 (some centres not stated) ?
Shiga inhibitor: -25.1; Giardia FBPA inh: 3.1%; Cycloheximide cs: -7.2

What do the screens show for `Cc1ccc(CCNC(=O)Cn2nc(-c3ccc(C)cc3)ccc2=O)cc1`?
Tb PYK inh: 2.8%

Results for O=C(COc1ccc(Cl)cc1)Nc1ncccn1 ?
LmPK inhibitor: -9.3%; Shiga inhibitor: 34.9*; RE007 growth inh: 15.4%; Tb PYK inh: -0.5%; Giardia FBPA inh: 0.6%; Cycloheximide cs: 34.2*

What do the screens show for `CC1(C)CCC(=O)N2CC[C@H]3C[C@H](OC(=O)Nc4ccc(Br)cc4)C[C@@H]1[C@H]32`?
LmPK inhibitor: -0.4%; Shiga inhibitor: 19.0; RE007 growth inh: 1.3%; Tb PYK inh: -0.7%; Giardia FBPA inh: 1.1%; Cycloheximide cs: 21.8*

What do the screens show for `N#CCCN(C(=O)COC(=O)CNS(=O)(=O)c1ccc2ccccc2c1)c1ccccc1`?
RE007 growth inh: -15.9%; Tb PYK inh: -2.9%

How did O=C(/C=C/c1c[nH]c2ccccc12)c1c(O)n(CCc2ccccc2)c(=O)[nH]c1=O do in these assays?
LmPK inhibitor: 4.8%; Shiga inhibitor: 28.5; RE007 growth inh: 0.8%; Tb PYK inh: -4.5%; Giardia FBPA inh: -12.0%; Cycloheximide cs: 21.4*

Results for C/C(=N/NC(=O)c1ccoc1C)c1ccc(NC(=O)c2ccncc2)cc1 ?
LmPK inhibitor: inconclusive; Shiga inhibitor: 104.2*; RE007 growth inh: -12.4%; Tb PYK inh: 4.8%; Giardia FBPA inh: 11.6%; Cycloheximide cs: 63.3*

What do the screens show for `CCOC(=O)c1csc(NC(=O)c2cc3ccccc3o2)n1`?
LmPK inhibitor: -1.6%; Shiga inhibitor: 74.8*; RE007 growth inh: -28.4%; Tb PYK inh: -10.2%; Giardia FBPA inh: -7.4%; Cycloheximide cs: 55.2*

Results for Cc1cccc(NC(=O)c2ccc([N+](=O)[O-])o2)c1C ?
LmPK inhibitor: 0.5%; Shiga inhibitor: -14.0; RE007 growth inh: -25.8%; Tb PYK inh: 1.4%; Giardia FBPA inh: -10.7%; Cycloheximide cs: -4.0

Results for O=C(Nc1ccc2c(c1)OCO2)O[C@@H]1C[C@H]2CCCC(=O)N3CC[C@@H](C1)[C@@H]23 ?
LmPK inhibitor: -14.8%; Shiga inhibitor: 8.1; RE007 growth inh: -8.5%; Tb PYK inh: -5.1%; Giardia FBPA inh: 6.5%; Cycloheximide cs: 6.7

Results for CC(C)(C)c1ccc(C(=O)C2CCCN(Cc3ccon3)C2)cc1 (configuration not stated) ?
LmPK inhibitor: 4.3%; Shiga inhibitor: 32.6*; RE007 growth inh: -5.7%; Tb PYK inh: 0.8%; Giardia FBPA inh: -13.5%; Cycloheximide cs: 21.6*

Results for CNc1cc(Cl)nc(SC)n1 ?
LmPK inhibitor: -3.1%; Shiga inhibitor: 18.0; RE007 growth inh: -14.4%; Tb PYK inh: 0.1%; Giardia FBPA inh: 2.1%; Cycloheximide cs: 1.0

How did N#Cc1c(NC(=O)c2ccc([N+](=O)[O-])o2)sc2c1CCC2 do in these assays?
LmPK inhibitor: -13.5%; Shiga inhibitor: 96.9*; RE007 growth inh: inconclusive; Tb PYK inh: -13.5%; Giardia FBPA inh: inconclusive; Cycloheximide cs: 27.8*

Compound activity (PubChem BioAssay)
